Experimental findings from PubChem BioAssay (Tox21) are described below.

A short description of assay [1]: qHTS assay to test for compound auto fluorescence at 535 nm (green) in HEK293 cells (AID 720680). (In general: In qHTS, concentration-response curves come from the screen itself.)
A short description of assay [2]: qHTS assay to test for compound auto fluorescence at 460 nm (blue) in HEK293 cell free culture (AID 720681). In outline: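 Test compounds were pinned into cell-free culture medium (DMEM with 10% FBS) and fluorescence was read directly at Ex/Em 405/460 nm. Signals were expressed as fluorescence equivalents of triamterene, with DMSO vehicle as control.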
The nature of assay [3]: qHTS assay to test for compound auto fluorescence at 535 nm (green) in HEK293 cell free culture (AID 720682). In outline: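 No cells present: wells hold DMEM supplemented with 10% FBS, into which compound or vehicle is pinned. Green emission is then recorded (485 nm excitation, 535 nm emission) and scaled to fluorescein.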
Assay [4] in a line: qHTS assay to test for compound auto fluorescence at 590 nm (red) in HEK293 cell free culture (AID 720683). In outline: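 Tox21 10K library compounds were pinned into cell-free DMEM with 10% FBS and fluorescence was read at excitation 540 nm. Activity is expressed as Rose Bengal sodium equivalency.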
The nature of assay [5]: qHTS assay to test for compound auto fluorescence at 590 nm (red) in HepG2 cell free culture (AID 720684). In outline: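 Measured in medium alone (MEM containing 10% FBS) following pintool addition of compound; emission at 590 nm with 540 nm excitation, referenced to Rose Bengal sodium.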
Assay [6] in a line: qHTS assay to test for compound auto fluorescence at 460 nm (blue) in HepG2 cell free culture (AID 720685). In outline: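 Compound (23 nL) or DMSO pinned into cell-free MEM with 10% FBS; blue fluorescence read at 405/460 nm excitation/emission, expressed as auto-fluorescence equivalency to triamterene.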
The nature of assay [7]: qHTS assay to test for compound auto fluorescence at 460 nm (blue) in HepG2 cells (AID 720687). In outline: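 Cells (2,000/well in MEM with 10% FBS) attached overnight at 37 C, then were exposed to compound or DMSO for 1 hr at 37 C, 5% CO2. Fluorescence read at Ex/Em 405/460 nm, expressed as triamterene-equivalent signal.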
Assay [8] deals with Glucocorticoid receptor (Homo sapiens) (UniProt P04150). Kind of assay: qHTS assay to identify small molecule antagonists of the glucocorticoid receptor (GR) signaling pathway (AID 720692; active means well fitted inhibition curve with a large enough effect in the signal ratio in the repeat runs, not every such curve was filed as active; the % refers to the signal ratio). In outline:
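Fluorescence from cleaved LiveBLAzer B/G FRET substrate reports GRE-driven beta-lactamase in HeLa cells; compounds are tested against 5 nM dexamethasone (final) over 18 h at 37 C, substrate incubation 2 h at room temperature.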

Assay [9] in a line: qHTS assay to identify small molecule antagonists of the glucocorticoid receptor (GR) signaling pathway - cell viability counter screen (AID 720693). Further: nearly all actives have a fitted effect of over 55% in size.
The nature of assay [10]: qHTS assay for identifying genotoxic compounds that show differential cytotoxicity against isogenic chicken DT40 cell lines with known DNA damage response pathways - wild type cell line (AID 743012). Further: nearly all actives have a fitted effect of over 60% in size. In outline: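 Quantitative HTS on parental DT40 cells: 40 h compound treatment at 37 C/5% CO2, with viability then determined by CellTiter-Glo luminescence. Values serve as the DNA repair-proficient reference for differential cytotoxicity.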

Assay [11] is described as follows: qHTS assay for identifying genotoxic compounds that show differential cytotoxicity against isogenic chicken DT40 cell lines with known DNA damage response pathways - Rev3 mutant cell line (AID 743014). Further: nearly all actives have a fitted effect of over 55% in size. Further: potency means the concentration at half of the fitted maximal effect.
The nature of assay [12]: qHTS assay for identifying genotoxic compounds that show differential cytotoxicity against isogenic chicken DT40 cell lines with known DNA damage response pathways - Rad54/Ku70 mutant cell line (AID 743015). Further: nearly all actives have a fitted effect of over 60% in size.
A short description of assay [13]: qHTS assay to identify small molecule antagonists of the androgen receptor (AR) signaling pathway - cell viability counter screen (AID 743033; further: nearly all actives have a fitted effect of over 45% in size).
The target of assay [14] is Androgen receptor (Homo sapiens) (UniProt P10275). Kind of assay: qHTS assay to identify small molecule antagonists of the androgen receptor (AR) signaling pathway (AID 743035; active means well fitted inhibition curve with a large enough effect in the signal ratio in the repeat runs, not every such curve was filed as active; the % refers to the signal ratio). In outline: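 Cell line: GeneBLAzer AR-UAS-bla GripTite (HEK293). Stimulus: R1881 added after compound. Exposure: 16 h, 37C, 5% CO2. Readout: LiveBLAzer B/G FRET fluorescence after 2 h at room temperature.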

Assay [15] shares this target. Kind of assay: qHTS assay to identify small molecule agonists of the androgen receptor (AR) signaling pathway (AID 743036; active means well fitted activation curve with a large enough effect in the signal ratio in the repeat runs, with a control signal flat, not every such curve was filed as active; the % refers to the signal ratio). In outline: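 Quantitative HTS of the Tox21 10K library in HEK293 cells bearing a stably integrated UAS-controlled beta-lactamase reporter. Compound exposure lasted 16 h at 37C. Reporter activity was detected by FRET substrate fluorescence after 2 h at room temperature.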

Assay [16] shares this target. Kind of assay: qHTS assay to identify small molecule agonists of the androgen receptor (AR) signaling pathway using the MDA cell line (AID 743040; further: nearly all actives have a fitted effect of over 20% in size). In outline:
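Luminescence from ONE-Glo, read after 30 min at room temperature, reflects MMTV-driven luciferase in MDA-kb2 cells (AR- and GR-responsive). Treatment lasted 16 h at 37C, 0% CO2.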

A short description of assay [17]: qHTS assay to identify small molecule antagonists of the androgen receptor (AR) signaling pathway using the MDA cell line - cell viability counter screen (AID 743041; further: nearly all actives have a fitted effect of over 45% in size). In outline: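 Viability counter screen run alongside the AR antagonist reporter: cells seeded 5 h before compound, R1881 added, 16 h incubation at 37C without CO2, fluorescent CellTiter-Fluor signal quantified.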

Assay [18] has as its target Androgen receptor (Homo sapiens) (UniProt P10275). Kind of assay: qHTS assay to identify small molecule antagonists of the androgen receptor (AR) signaling pathway using the MDA cell line (AID 743042; further: nearly all actives have a fitted effect of over 55% in size). In outline: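 MDA-kb2 cells (human breast carcinoma, stably carrying an MMTV-luciferase reporter responsive to AR and GR) were plated at 3,000 cells/well and preincubated 5 hr at 37C, then given compound plus R1881 agonist for 16 h. ONE-Glo luminescence was read.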

Assay [19] in a line: qHTS assay to test for compound auto fluorescence at 535 nm (green) in HepG2 cell free culture (AID 720686).
Assay [20] concerns the target Glucocorticoid receptor (Homo sapiens) (UniProt P04150). Kind of assay: qHTS assay to identify small molecule agonists of the glucocorticoid receptor (GR) signaling pathway (AID 720691; active means well fitted activation curve with a large enough effect in the signal ratio in the repeat runs, not every such curve was filed as active; the % refers to the signal ratio). In outline: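 Beta-lactamase reporter activity, read as fluorescence intensity, was measured in GR-bla HeLa cells exposed to compounds for 18 h at 37 C and then loaded with LiveBLAzer B/G FRET substrate for 2 h at room temperature.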

Values without a mark were called inactive. Results filed as inconclusive are left out. Calls of active or inactive are those of the source. Unless noted, the call rests on the fitted dose curve; in most records, active means well fitted curve in the direction sought with a large enough effect in the repeat runs; inconclusive means weak or mixed curves; inactive means no such curve, though single readings can be large; an effect the other way counts as inactive or inconclusive.

Androgen receptor (Homo sapiens), sequence (P10275 whole entry, looked up): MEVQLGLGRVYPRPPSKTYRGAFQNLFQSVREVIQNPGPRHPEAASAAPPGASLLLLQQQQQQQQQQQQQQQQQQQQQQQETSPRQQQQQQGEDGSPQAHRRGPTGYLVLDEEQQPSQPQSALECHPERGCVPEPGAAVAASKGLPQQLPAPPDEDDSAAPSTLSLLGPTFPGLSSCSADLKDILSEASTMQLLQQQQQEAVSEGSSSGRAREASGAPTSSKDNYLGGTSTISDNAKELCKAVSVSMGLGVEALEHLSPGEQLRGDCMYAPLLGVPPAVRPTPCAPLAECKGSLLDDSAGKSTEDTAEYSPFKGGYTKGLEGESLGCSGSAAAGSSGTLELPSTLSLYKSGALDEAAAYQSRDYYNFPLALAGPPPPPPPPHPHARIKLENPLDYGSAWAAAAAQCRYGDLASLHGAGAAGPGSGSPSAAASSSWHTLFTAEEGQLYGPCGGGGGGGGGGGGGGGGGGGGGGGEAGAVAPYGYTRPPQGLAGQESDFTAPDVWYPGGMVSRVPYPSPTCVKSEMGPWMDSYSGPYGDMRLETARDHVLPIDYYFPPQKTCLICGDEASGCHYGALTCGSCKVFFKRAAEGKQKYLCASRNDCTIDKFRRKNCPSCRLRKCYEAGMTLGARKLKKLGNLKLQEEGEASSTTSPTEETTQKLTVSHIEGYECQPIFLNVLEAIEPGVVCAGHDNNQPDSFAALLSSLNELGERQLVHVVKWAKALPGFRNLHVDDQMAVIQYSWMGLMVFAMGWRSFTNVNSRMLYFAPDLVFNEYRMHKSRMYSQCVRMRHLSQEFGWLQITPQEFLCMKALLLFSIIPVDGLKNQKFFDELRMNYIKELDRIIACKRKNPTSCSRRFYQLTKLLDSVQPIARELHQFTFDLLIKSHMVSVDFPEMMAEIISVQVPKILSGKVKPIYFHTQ
Glucocorticoid receptor (Homo sapiens), sequence (P04150 whole entry, looked up): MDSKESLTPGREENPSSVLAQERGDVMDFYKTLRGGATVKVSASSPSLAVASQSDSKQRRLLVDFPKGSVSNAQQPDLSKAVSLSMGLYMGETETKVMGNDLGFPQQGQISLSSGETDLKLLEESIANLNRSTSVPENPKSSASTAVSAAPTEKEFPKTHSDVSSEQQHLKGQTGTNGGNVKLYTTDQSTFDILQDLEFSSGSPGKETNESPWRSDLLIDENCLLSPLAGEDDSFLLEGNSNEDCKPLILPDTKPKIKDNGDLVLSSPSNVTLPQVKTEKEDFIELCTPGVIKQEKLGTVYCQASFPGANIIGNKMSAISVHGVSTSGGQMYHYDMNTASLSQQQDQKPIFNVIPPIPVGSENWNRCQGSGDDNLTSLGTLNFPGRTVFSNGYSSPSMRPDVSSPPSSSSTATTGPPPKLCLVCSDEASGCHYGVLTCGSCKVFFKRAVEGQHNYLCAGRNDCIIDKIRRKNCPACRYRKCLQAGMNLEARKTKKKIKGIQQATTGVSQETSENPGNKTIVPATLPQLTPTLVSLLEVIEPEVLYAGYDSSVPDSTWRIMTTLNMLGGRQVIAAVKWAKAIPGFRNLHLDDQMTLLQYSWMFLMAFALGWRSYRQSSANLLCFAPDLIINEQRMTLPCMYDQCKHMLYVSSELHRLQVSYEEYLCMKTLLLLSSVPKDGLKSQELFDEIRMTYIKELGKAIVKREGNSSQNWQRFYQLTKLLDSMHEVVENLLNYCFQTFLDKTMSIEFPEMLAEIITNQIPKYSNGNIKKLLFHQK

In the case of `O=C(O)C(=O)Cc1ccccc1`, the outcome in assay [1], in [2], in assay [3], in assay [4], in assay [5] and in assay [6] was inactive. Moreover, the compound was classed as inactive in [7], in assay [8], in assay [9], in [15] and in assay [16]. Besides, the Potency result in [10], in [11], in assay [12], in [13], in assay [14] and in assay [17] was “inactive” throughout. For the same compound, the Potency entry in [18] was “inactive”.
In the case of `CCCC/C=C\CCCCCCCCCC=O`, the call in assay [1], in assay [2], in assay [3], in assay [4], in [6] and in assay [19] was inactive. Moreover, the call in assay [7] and in assay [9] was inactive. Moreover, the Potency entry in assay [11], in assay [12] and in assay [13] was “inactive” each time.
For `O=S(=O)(O)c1ccc2cc(O)c(S(=O)(=O)O)cc2c1`, the result in assay [1], in [3], in assay [4], in assay [5], in [7] and in assay [8] was inactive. Further, the compound was classed as inactive in assay [9]. The Potency result in assay [20], in assay [10], in assay [11], in [12], in assay [13] and in [17] was “inactive” each time.
On to `FC(F)(F)c1ccccc1-n1ccnc1`, for which the result in [2], in assay [3], in assay [4], in [5], in assay [6] and in [19] was inactive. Also, the compound was called inactive in [7], in [8] and in assay [9]. The Potency result in assay [20], in assay [10], in assay [11], in assay [12], in assay [13] and in [17] was “inactive” each time.
For the compound `CCOCCOCCOCC`, the outcome in [1], in assay [2], in assay [3], in [4], in [6] and in assay [19] was inactive. The compound was classed as inactive in assay [7] and in assay [9]. Further, the Potency result in [20], in assay [10], in assay [11] and in assay [13] was “inactive” in each case.
As to `CC(C)CC(C)CC(C)CC(C)COC(=O)c1ccccc1C(=O)OCC(C)CC(C)CC(C)CC(C)C` (stereo not drawn), the outcome in assay [1], in [2], in [3], in assay [4], in [6] and in assay [19] was inactive. Moreover, the outcome in [7] and in assay [9] was inactive. For the same compound, the Potency result in assay [10] and in assay [13] was “inactive” in each case. Besides, in assay [11], the Potency was 25.3 µM (active).
For the compound `Nc1ncnc(Nc2ccccc2)n1`, the call in assay [1], in assay [2], in assay [3], in assay [4], in assay [6] and in assay [19] was inactive. In addition, the compound was called inactive in [7]. In addition, the Potency result in [20], in assay [10], in assay [11], in [12] and in [13] was “inactive” in each case.
Consider `Cc1ccc2c(c1)OCC(=O)CO2`, for which the call in assay [1], in [2], in assay [3], in assay [4], in assay [6] and in assay [19] was inactive. The outcome in [7] and in assay [9] was inactive. Also, the Potency result in assay [20], in assay [10], in [11], in assay [12], in assay [13] and in [17] was “inactive” each time.
For the compound `CC(C)OC(=O)CCCCC(=O)OC(C)C`, the compound was classed as inactive in assay [1], in assay [2], in assay [3], in [4], in assay [6] and in [19]. The compound was classed as inactive in assay [7]. The Potency entry in assay [20], in [12] and in [13] was “inactive” each time.
For the compound `CC(C)CCCC(C)(C)O`, the compound was classed as inactive in [1], in [2], in assay [3], in [4], in assay [6] and in assay [19]. Further, the compound was classed as inactive in assay [7] and in [9]. For the same compound, the Potency entry in assay [10], in assay [11], in [12] and in assay [13] was “inactive” in each case.
